High-throughput results (PubChem BioAssay)
ELG1 DNA repair – inhibitors of ELG1-dependent DNA repair in HEK293T cells. 330,000 compounds, 2.3% hits. HEK293T ELG1-luciferase reporter, luminescence, 16 h; DNA damage induced by 5-fluorouridine. AID 504467. Potency, µM (top dose mostly 46.1 µM), without a hit: at the top dose activity change, negative = inhibition, hits mostly inhibitors; note: potency is the fitted concentration of half-maximal effect; nearly all actives have a fitted effect of over 55% in size
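5-Fluorouridine DNA damage + compound/DMSO, 2,000 cells/well, 16 h, 37 °C/5% CO2. ONE-Glo, 30 min RT, luminescence. Readout = decrease in reporter signal.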
RORgamma inh – inhibitors of mouse ROR gamma transcriptional activity; AID 2551; Potency, µM (series often up to 53.6 µM), without a hit: top-dose activity change, negative = inhibition, usual class: inhibitors; 310,000 compounds, 5.4% hits; P51450; Drosophila S2 Gal4-RORgamma UAS-luciferase reporter, 20 h; note: potency is the fitted concentration of half-maximal effect; nearly all actives have a fitted effect of over 60% in size
Target sequence (P51450 whole entry, looked up, the tested form may be a part): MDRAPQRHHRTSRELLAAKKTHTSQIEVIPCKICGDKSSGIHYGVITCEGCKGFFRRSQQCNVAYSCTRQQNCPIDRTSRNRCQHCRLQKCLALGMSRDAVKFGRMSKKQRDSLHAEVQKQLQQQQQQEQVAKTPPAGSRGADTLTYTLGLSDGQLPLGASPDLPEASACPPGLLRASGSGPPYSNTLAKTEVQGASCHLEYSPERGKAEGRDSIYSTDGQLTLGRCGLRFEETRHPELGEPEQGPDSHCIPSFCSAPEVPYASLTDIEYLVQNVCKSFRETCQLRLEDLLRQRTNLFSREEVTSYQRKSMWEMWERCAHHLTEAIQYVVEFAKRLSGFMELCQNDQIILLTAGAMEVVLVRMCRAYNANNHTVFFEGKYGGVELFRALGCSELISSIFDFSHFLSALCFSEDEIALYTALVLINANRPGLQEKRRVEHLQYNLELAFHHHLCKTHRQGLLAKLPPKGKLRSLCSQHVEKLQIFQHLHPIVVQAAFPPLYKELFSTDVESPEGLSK
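Stably transfected Drosophila Schneider cells are the test system, with ROR gamma fused to Gal4 and luciferase under UAS control; luminescence is read after 20 hr of 700 uM copper sulfate induction at ambient temperature.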
IL1B secr inh – inhibitors of inflammasome signaling (IL-1 beta secretion) | activity change, % at 57.5 µM | 360,000 compounds, 4.7% hits | THP-1 LPS/ATP IL-1B secretion, AlphaLISA, 16 h; active compounds read low; in the data active = activity change below about -50%; inconclusive = mostly about -30% to -49%
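Secreted IL-1B measured by AlphaLISA bead assay after 16 h compound exposure of THP-1 cells; compounds (final up to 57.5 uM) added 1 h before LPS (250 ng/mL) and ATP (1.25 mM) stimulation; lower signal means less secretion.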
DT40 TDP1 no CPT – qHTS for Inhibitors of human tyrosyl-DNA phosphodiesterase 1 (TDP1): qHTS in cells in absence of CPT; DT40 Tdp1-/- hTDP1 cells, no CPT, ATP luminescence, 48 h; Potency, µM (top dose mostly 46.2 µM), without a hit: at the top dose activity change, negative = growth inhibition, actives largely listed as inhibitors; 420,000 compounds, 15% hits; note: potency is the fitted concentration of half-maximal effect; nearly all actives have a fitted effect of over 55% in size
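Readout: luminescence from CellTiter-Glo after 30 min in the dark at RT. Cells: DT40 Tdp1-/- with stable hTDP1, 400/well. Exposure: compounds alone, ≥48 hr, 37 °C.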
VP16 counter – Gal4-VP16 reporter inhibition counter-screen; Drosophila S2 Gal4-VP16 UAS-luciferase, luminescence, 20 h; Potency, µM (top dose mostly 53.6 µM), inactives show at the highest dose activity, negative = inhibition, usual class: inhibitors; 310,000 compounds, 3.5% hits;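 note: Gal4-VP16 expression switched on by copper sulfate through the metallothionein promoter; potency is the fitted concentration of half-maximal effect; nearly all actives have a fitted effect of over 50% in size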
DT40 TDP1 CPT – DT40-hTDP1 cell growth loss with CPT; chicken DT40 Tdp1-/-;hTDP1 cells + 20 nM CPT, ATP luminescence, 48 h; 420,000 compounds, 12% hits; Potency, µM (titrated, usually from 46.2 µM), for inactives: at the top dose activity change, negative = growth inhibition, hits mostly inhibitors; note: potency is the fitted concentration of half-maximal effect; nearly all actives have a fitted effect of over 55% in size
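Cell growth measured by CellTiter-Glo luminescence after a minimum 48 h, 37 C compound exposure with 20 nM CPT in Tdp1-knockout DT40 cells stably expressing hTDP1, seeded 400/well; qHTS titration format.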
Starred values were filed as active, the others as inactive; ? = inconclusive; · = no result shown; ! = a repeat was not active; [ ] = remark or other dose. Rows were chosen to be rich in hits. Some 21% of all compounds tested hit in one or more screens of this group. Unless noted, calls come from the whole dose curve; as a rule, active = well fitted curve in the direction sought with a large enough effect; inconclusive = small, poorly fitted or top-dose-only effect, or another doubt; inactive = no such curve, though single readings can be large; an effect the other way counts as inactive or inconclusive. % is set by controls: 0 for no effect and ±100 for the full control effect.

SMILES | ELG1 DNA repair | RORgamma inh | IL1B secr inh | DT40 TDP1 no CPT | VP16 counter | DT40 TDP1 CPT
Cc1ccc2c(c1)c1c(c(=O)n(-c3cccc(Cl)c3)c(=O)n1CC(=O)NCCC1=CCCCC1)n2C | · | · | · | 1% | · | -2%
S=C(NCc1cccnc1)Nc1ccc(Oc2ccc(Cl)cc2)cc1 | 10µM* | -1% | -18 | ? | ? | ?
O=S(=O)(c1ccccc1)N1CCN=C1SCc1ccccc1Cl | -2% | ? | 20 | ? | -26% | ?
O=C(NO)c1ccc(C(=O)N(C2CCCCC2)C2CCCCC2)cc1 | ? | -20% | 53 | 21µM* | 2% | 16µM*
Cc1cc(C)cc(C(=O)NN2CCOCC2)c1 | -4% | -18% | -9 | -2% | -9% | -11%
COc1ccc(C2=NOC(Cn3c(Cc4ccc(Cl)cc4)nc4c3c(=O)n(C)c(=O)n4C)C2)cc1 (stereo not given) | ? | 14% | -29 | 23µM* | -3% | 26µM*
Cn1c(CCN2CCN(c3ccccn3)CC2)nc2cc(NS(=O)(=O)c3ccccc3)ccc21 | 9.2µM* | 22% | -4 | 13µM* | -2% | ?
COc1ccccc1N(C(=O)c1snc(C(N)=O)c1N)C(C(=O)NC1CCCCC1)c1cccc(OC)c1OC (stereo not given) | -7% | 14% | 0 | 16µM* | -13% | ?
CCc1nn(CC(=O)N2CCN(c3cccc(Cl)c3)CC2)c(=O)c2cc3sccc3n12 | · | · | · | -6% | · | -4%
CCC1COCCS(=O)(=O)N1Cc1ccccc1F (stereo not given) | 6% | -22% | 9 | -4% | 2% | -22%
Cc1ccc2nc(C3CCCCC3)c(CC(C)(C)C)n2c1 | · | · | 33 | 16µM* | · | ?
CCCSc1nnc2c(n1)OC(c1ccc(Br)s1)Nc1ccccc1-2 (stereo not given) | · | · | · | -28% | · | -8%
CCOC(=O)Cn1c(C)cc(=O)c2ccccc21 | 1% | -6% | ? | 8% | -9% | -3%
O=C(O)c1cccc(-n2cnc3cccnc32)c1 | · | · | · | -12% | · | -1%
NS(=O)(=O)c1ccc(NC(=O)C2Cc3ccccc3N2C(=O)c2ccccc2)cc1 (stereo not given) | · | · | · | -3% | · | 5%
CC1CCCN(C(=O)c2sc3cc([N+](=O)[O-])ccc3c2Cl)C1 (stereo not given) | ? | 41% | -18 | 16µM* | 5% | 26µM*
C=CCN(CC=C)C(=S)Nc1ccc2nsnc2c1 | -13% | 3.5µM* | 45 | ? | 6.3µM* | -18%
O=C(COC(=O)c1ccc(Cl)cc1O)NCCN1C(=O)CSC1=O | 3% | ? | 7 | -8% | -4% | -7%
O=C(Nc1ccc(NC(=O)c2cccnc2)cc1)c1ccccc1 | 27% | 1% | 2 | -8% | -5% | 2%
CC(c1ccco1)N(C(=O)CSc1ccc(Br)cc1)c1ccccn1 (stereo not given) | ? | 27% | -19 | ? | 3% | ?
Cc1cnc(C(=O)Oc2ccc(-c3ccccc3)cc2)cn1 | 22% | 20% | 3 | -13% | -11% | -24%
CC(Cc1ccccc1)NC(=S)CN1CCCC1=S (stereo not given) | ? | 8.9µM* | -19 | 0% | ? | -18%
CCC(=O)OCc1cnc(C)c2oc(=O)c(C(=O)Nc3ccc(CC)cc3)cc12 | · | · | · | ? | · | -25%
CCCn1c(SCc2ccc(Cl)cc2)nc2c1c(=O)[nH]c(=O)n2C | -16% | 15% | -10 | 16µM* | -4% | ?
Cc1cccc(C)c1-n1nnnc1C(c1ccnc2ccccc12)N1CCCC1 (stereo not given) | · | · | 1 | ? | · | ?
SMILES | ELG1 DNA repair | RORgamma inh | IL1B secr inh | DT40 TDP1 no CPT | VP16 counter | DT40 TDP1 CPT
OC1(c2ccccc2)CC(c2ccccc2)c2ccccc2O1 (stereo not given) | · | · | -99* | ? | · | -25%
CC(C)Cc1nc(N2CCN(C(=O)Cc3ccccc3)CC2)c(C#N)c2c1COC(C)(C)C2 | 1% | -13% | · | · | -3% | ·
CC(=O)C1=CCC(c2ccco2)N(S(=O)(=O)c2ccc(C)cc2)C1 (stereo not given) | · | · | 13 | ? | · | ?
NC1=NCC(O)=C1c1nc2ccccc2[nH]1 | 25% | 11µM* | -11 | 13% | 9% | -4%
CCS(=O)(=O)c1ccc2oc(Nc3ccc(OC)c(OC)c3)nc2c1 | 9% | 41% | -20 | -26% | -21% | -7%
N#C/C(=C\c1cc([N+](=O)[O-])ccc1Cl)C(N)=O | -5% | -40% | -89* | 2.9µM* | -8% | 2.6µM*
Cc1ccc(NC(=S)N2CCN(c3ccccc3F)CC2)c(C)c1 | -17% | 8.9µM* | 13 | ? | 7.1µM* | ?
Cc1cnc(NC(=O)Cc2ccccc2F)s1 | 19% | -30% | -14 | 21µM* | 5% | 7.3µM*
CCCCN(C)C(=O)Cn1cnc2sc(C)c(S(=O)(=O)N3CCN(c4ccccc4OC)CC3)c2c1=O | 5.2µM* | 12% | 11 | 23µM* | 3% | 23µM*
CCc1ccc(NC(=O)CSc2nc(C)c(C(=O)Nc3ccc(Cl)cc3)c(-c3ccc(OC)cc3)c2C#N)cc1 | · | · | · | 1% | · | ?
CCCN1C(=O)COc2ccc(-c3n[nH]c(=O)c4ccccc34)cc21 | -10% | ? | 38 | ? | -20% | ?
CCOc1ccc(CNc2ccc(N3CCN(Cc4ccccc4)CC3)cc2)cc1 | ? | ? | -1 | ? | -3% | ?
COCC(=O)N1CCC2(CCCN(Cc3cc(C(F)(F)F)cc(C(F)(F)F)c3)C2)CC1 | · | -4% | · | ? | -8% | 1%
CCOC(=O)c1ccc(S(=O)(=O)Nc2ccccc2-c2nnn(CC)n2)cc1 | ? | -26% | -16 | 9.2µM* | ? | 15µM*
Cn1c(/C=C/c2cccc(Br)c2)nc2ccccc2c1=O | 12% | -19% | 4 | ? | 8% | 29µM*
O=C(NNC1=C(C(=O)C(F)(F)F)CCC1)c1cccc(Cl)c1 | ? | ? | 73 | 6.5µM* | ? | 5.8µM*
Cc1ccn2c(NC3CCCCC3)c(-c3cccc(SC4CCCCC4)c3)nc2c1 | ? | · | -75*! | 8.2µM* | · | 16µM*
Cn1cc(S(=O)(=O)NC[C@H]2O[C@@H](n3ccc(=O)[nH]c3=O)[C@H](O)[C@@H]2O)cn1 | · | · | 12 | -1% | · | 14%
